dFosB activator: activators of delta FosB homodimer, primary screen, biochemical, fluorescence polarization, TAMRA-CDK5 oligo, single point; activation, % at 25 µM; purified delta FosB; percent of positive-control signal above neutral wells; 340,000 tested, 0.99% active; Protein FosB (Mus musculus), P13346; AID 493131, 2011;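 active = mean activation above about 17%, with every replicate also reaching it, limit read from the data, passing the limit was not always enough; inconclusive = only one of the two conditions met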
GSIS activator: GLuc luminescence reporter in INS-1E cells, primary screen for activators of glucose-dependent secretion of insulin. INS-1E GLuc reporter insulin secretion, 2-3 h. activation, % at 16.6 µM. 370,000 tested, 0.61% active. AID 743287, 2014;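 active = lowest replicate activation of at least 40%, so every replicate reaches that level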;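 note: 0% = median of neutral control wells and 100% = median of IBMX positive control wells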
RAD52 anneal inh: RAD52 DNA annealing inhibitors, primary screen, biochemical, FRET, single point, set 2; recombinant RAD52 DNA annealing, FRET fluorescence; DNA repair protein RAD52 homolog (Homo sapiens), P43351; AID 651710, 2012; 360,000 tested, 0.46% active; inhibition, % at 18.7 µM;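 active = every replicate showing at least 50% inhibition; inconclusive = mean inhibition at least 50% but not in every replicate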
Target sequence (P43351 whole entry, looked up): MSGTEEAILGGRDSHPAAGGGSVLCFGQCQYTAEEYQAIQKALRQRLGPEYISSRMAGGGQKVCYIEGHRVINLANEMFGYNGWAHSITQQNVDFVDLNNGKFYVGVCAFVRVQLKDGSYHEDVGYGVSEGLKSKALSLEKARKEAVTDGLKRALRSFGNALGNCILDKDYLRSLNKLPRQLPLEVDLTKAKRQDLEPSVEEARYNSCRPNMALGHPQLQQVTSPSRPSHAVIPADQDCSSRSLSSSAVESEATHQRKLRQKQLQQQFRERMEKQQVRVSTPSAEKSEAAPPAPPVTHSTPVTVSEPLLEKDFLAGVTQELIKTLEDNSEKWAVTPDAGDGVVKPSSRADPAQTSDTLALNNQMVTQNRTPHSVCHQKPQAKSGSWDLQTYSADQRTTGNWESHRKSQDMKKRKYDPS
DENV2 CPE rescue: inhibitors of DENV2 cytopathic effect, primary screen, cell-based, plate reader, single concentration. AID 651640, 2012. 350,000 tested, 1.7% active. CPE inhibition, % at 9.99 µM. DENV2-infected cells, cytopathic effect rescue; in the data active = CPE inhibition above about 20%, passing the limit was not always enough; inconclusive = no clear call, values can overlap the other calls; tested in BHK-21 cells;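 note: 0% = median of neutral control wells and 100% = median of positive control wells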
RAD54 branch: inhibitors of human RAD54 branch migration, primary screen, biochemical, fluorescence, single point; DNA repair and recombination protein RAD54-like (Homo sapiens), Q92698; RAD54 Holliday junction branch migration, FAM/BHQ fluorescence; inhibition, % at 10.4 µM; 360,000 tested, 0.14% active;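 active = mean normalized replicate activity at least 40 and at least half of replicates scoring 40 or more; inconclusive = only one of the two criteria met; inactive = mean below 40 and under half of replicates reaching 40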;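 note: 0% = median of neutral control wells and 100% = median of positive control wells; inhibitors cause a drop in the FAM fluorescence signal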
MLL AF4-AF9 inh: inhibitors of AF4 peptide binding to AF9, primary screen, biochemical, AlphaScreen, biotin-AF4 peptide, FLAG-AF9, single point; Protein AF-9 (Homo sapiens), P42568; inhibition, % at 10 µM; 350,000 tested, 0.47% active; AID 651704, 2012;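 active = every replicate reaching a set inhibition limit, whatever the replicate mean, cut at about 25% in these data; inconclusive = mean inhibition reaches that limit but some replicates miss it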;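 note: 0% = plate neutral control median and 100% = total signal loss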
* = called active by the depositor; ? = inconclusive; . = no result given; ! = a repeat was not active. Only some compounds are listed: those with a hit (about 3.1% of all), similar ones and a draw of the others.

SMILES	dFosB activator	GSIS activator	RAD52 anneal inh	DENV2 CPE rescue	RAD54 branch	MLL AF4-AF9 inh
COCC(=O)Nc1ccc2c(c1)[C@H]1C[C@H](CC(=O)NCc3cccnc3)O[C@@H](CO)[C@H]1O2	.	-6	10	13	11	-2
C/C=C/c1ccc2c(c1)O[C@H](CN(C)C(=O)c1ccccc1F)[C@@H](C)CN([C@@H](C)CO)S2(=O)=O	.	5	4	2	-2	5
Cc1ccc(-c2csc3nnc(SCC(=O)Nc4nsc(-c5ccccc5)n4)n23)cc1	7	-30	.	.	-7	.
COc1ccc(NC(=O)Nc2cccc3c2O[C@@H](CN(C)Cc2ccccc2)[C@@H](C)CN([C@H](C)CO)C3=O)cc1	.	4	4	-1	8	3
O=C1OC(N2CCN(C(=O)c3ccco3)CC2)c2ccccc21 (stereo unspecified)	-9	4	.	.	-1	.
COc1ccc(NC(=O)Nc2ccc3c(c2)C(=O)N([C@H](C)CO)C[C@H](C)[C@@H](CN(C)Cc2ccc(C(F)(F)F)cc2)OCCCC[C@H](C)O3)cc1	.	-15	-111	3	-6	-4
Cc1noc(C)c1NC(=O)Nc1ccc2c(c1)CC(=O)N([C@@H](C)CO)C[C@@H](C)[C@H](CN(C)S(=O)(=O)c1cccs1)O2	.	6	-4	1	3	7
Cc1ccc2sc(N(CCCN(C)C)C(=O)c3ccc(S(=O)(=O)N4CCc5ccccc5C4)cc3)nc2c1C	38*	-52	18	-7	3	9
CCC(=O)Nc1ccc2c(c1)C(=O)N(C)C[C@@H](OC)[C@H](C)CN(C(=O)c1ccccn1)[C@@H](C)CO2	.	0	-8	27*	3	-1
COc1ccccc1CNC(=O)C[C@H]1CC[C@H]2[C@@H](COC[C@@H](O)CN2C(=O)Nc2ccc(F)cc2)O1	.	-9	-4	4	-2	2
C[C@@H]1CCCCO[C@@H](CN(C)Cc2ccc(C(=O)O)cc2)[C@H](C)CN([C@@H](C)CO)C(=O)c2cc(NS(C)(=O)=O)ccc2O1	.	17	-14	-6	3	-4
C[C@@H]1CCCCO[C@@H](CN(C)C(=O)Nc2ccc3c(c2)OCO3)[C@H](C)CN([C@@H](C)CO)C(=O)c2cc(NC(=O)NC3CCCCC3)ccc2O1	.	6	.	-9	-8	.
COc1ccc(OC)c(N(CC(=O)NN=C2CCN(C)CC2)S(=O)(=O)c2ccccc2)c1	-1	93*	-3	3	0	1
COc1cccc(NC(=O)CSc2nnc(NC(=O)C3CCC3)s2)c1	-1	28	-22	-1	4	-2
COc1ccc2c3c(n(C)c2c1)[C@@H](CO)N(C(=O)C1CCOCC1)CC31CN(Cc2cccc(F)c2)C1	.	9	.	?	.	13
Cc1ccc(-c2nc3cnccn3c2Nc2ccc3c(c2)OCO3)cc1	-7	.	-16	-2	3	17
O=C(c1ccco1)N1CCN(C2c3ccccc3-c3ccccc32)CC1	-20	.	-24	54*	1	4
C[C@@H]1CCCCO[C@H](CN(C)Cc2ccc(C(=O)O)cc2)[C@H](C)CN([C@H](C)CO)C(=O)c2cc(NS(=O)(=O)c3ccc(F)cc3)ccc2O1	.	11	9	?	-2	-1
COc1ccc2c3c([nH]c2c1)[C@@H](CO)N(Cc1ccccc1)CC31CN(S(=O)(=O)c2ccc(C)cc2)C1	.	1	-10	20*	.	0
O=[N+]([O-])c1cccc(/C=N/n2c(-c3cccnc3)n[nH]c2=S)c1	-5	54*	.	.	3	.
O=C(NCC[C@@H]1CC[C@@H](NC(=O)c2cnccn2)[C@@H](CO)O1)Nc1ccc(F)cc1	.	-4	9	11	-9	6
C[C@H]1CN([C@@H](C)CO)C(=O)c2cc(NS(=O)(=O)c3ccc(F)cc3)ccc2O[C@@H]1CN(C)Cc1ccc(Oc2ccccc2)cc1	.	-21	-33	-4	-18	3
COc1ccc(S(=O)(=O)Nc2ccc3c(c2)C(=O)N([C@@H](C)CO)C[C@@H](C)[C@@H](CN(C)C(=O)Cc2ccccc2)OCCCC[C@@H](C)O3)cc1	.	-29	-8	21*	-1	0
Cc1ccc(-c2ccc(C3[C@H]4CNC[C@@H]3N4S(=O)(=O)c3cccc(C)c3)cc2)cc1 (stereo partly specified)	.	-4	54*!	-4	.	-2
O=C(NC[C@@H]1CC[C@@H]2[C@@H](CN2S(=O)(=O)c2ccccc2[N+](=O)[O-])O1)C1CCCCC1	.	.	20	-5	.	-9
SMILES	dFosB activator	GSIS activator	RAD52 anneal inh	DENV2 CPE rescue	RAD54 branch	MLL AF4-AF9 inh
COc1ccc(-n2sc3ccccc3c2=O)cc1	.	87*	-11	-4	3	-14
CO[C@H]1CN(C)C(=O)c2ccc(NC(=O)c3ccc(Oc4ccccc4)cc3)cc2OC[C@H](C)NC[C@H]1C	.	.	52*	12	7	12
Cc1ccc(Cn2c(=O)c3ccccc3n3c(CCC(=O)O)nnc23)cc1	-7	2	-17	-2	5	-2
C[C@H](NC(=O)C[C@@H]1CC[C@H]2[C@@H](COC[C@H](O)CN2C(=O)Nc2ccccc2)O1)c1ccccc1	.	5	0	31*	2	-3
Cc1ccc(S(N)(=O)=O)cc1	8	3	-7	52*	-3	.
CCOC(=O)c1nccnc1C(=O)Nc1cccc(C(F)(F)F)c1	-4	6	-5	3	.	1
CCC(=O)N(C)C[C@H]1Oc2ncc(/C=C/c3ccccc3)cc2C(=O)N([C@@H](C)CO)C[C@H]1C	.	-7	3	1	-1	1
CN(C)CCCN(C(=O)c1ccc2ccccc2c1)c1nc2cc3c(cc2s1)OCO3	6	-41	50	1	33	33*
CN(C)CCNC(=O)c1ccccc1-c1ccccc1	0	.	.	.	10	.
CCOC(=O)/C=C/c1c(OC)cccc1OC	.	.	-4	11	-2	0
COc1ccc2c3c(n(C)c2c1)[C@@H](CO)NCC31CN(Cc2cc(F)ccc2F)C1	.	8	.	31*	.	24
CCOC(=O)C[C@H]1c2ccccc2S(=O)(=O)N1c1ccccc1	-4	-3	-13	37*	3	-4
O=C(C[C@H]1CC[C@@H]2[C@H](COC[C@H](O)CN2Cc2cccc(C(F)(F)F)c2)O1)NCCc1ccccc1	.	-7	5	15	-3	-15
